# This is a sample that favours compounds with a hit; in the whole collection about 10% have one here.
# CCT chaperon mod: changes cytosolic chaperonin activity. 360,000 compounds, 0.3% hits. activity change, % (test concentration not listed), hits read low. purified chaperonin ATPase assay, HTRF ADP detection, 30 min; in the data active = activity change below about -30%
#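 TRiC at 40 or 20 nM final (batch-dependent) in 30 mM Tris pH 7.4, 100 mM KCl, 5 mM MgCl2, 1 mM DTT, with compound at single 76 uM and 10 uM ATP, 30 min at 37 deg C. ADP detected by HTRF Transcreener, 665/615 ratio.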
# VDR inh: blocks the human vitamin D receptor; P11473; VDR-SRC2-3 peptide fluorescence polarization, 2 h; Potency, µM, for the others: max response, negative = inhibition, hits mostly inhibitors; 400,000 compounds, 0.93% hits; note: potency is the fitted concentration of half-maximal effect
# Target sequence (P11473 whole entry, looked up): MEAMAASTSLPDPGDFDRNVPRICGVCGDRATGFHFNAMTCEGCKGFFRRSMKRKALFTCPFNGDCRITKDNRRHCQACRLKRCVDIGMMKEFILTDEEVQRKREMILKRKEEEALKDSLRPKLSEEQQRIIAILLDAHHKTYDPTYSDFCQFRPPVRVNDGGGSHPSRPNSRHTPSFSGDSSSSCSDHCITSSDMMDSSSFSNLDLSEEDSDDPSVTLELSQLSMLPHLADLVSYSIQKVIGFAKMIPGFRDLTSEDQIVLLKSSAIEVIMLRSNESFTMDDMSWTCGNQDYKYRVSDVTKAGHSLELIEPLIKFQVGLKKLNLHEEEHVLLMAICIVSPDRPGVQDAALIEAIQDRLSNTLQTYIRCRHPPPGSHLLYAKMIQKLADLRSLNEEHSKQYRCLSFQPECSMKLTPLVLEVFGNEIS
#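 Fluorescence polarization assay measuring small-molecule disruption of VDR binding to the coregulator peptide SRC2-3. Compounds were pin-transferred (23 nl) into the reagent mix and incubated 2 h at room temperature before reading.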
# Mm-Cpn inhibitor: M. maripaludis TRiC chaperonin inhibition | purified Mm-Cpn ATPase, ADP Transcreener TR-FRET | Potency, µM (highest dose often 76.9 µM), for inactives: at the top dose activity, negative = inhibition, actives largely listed as inhibitors | 330,000 compounds, 0.031% hits | AID 504842; note: potency is the fitted concentration of half-maximal effect; nearly all actives have a fitted effect of over 80% in size
#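 25 nM Mm-CPN + cpd, 10 min 37°C; + 10 uM ATP, 30 min 37°C; buffer 30 mM Tris pH 7.4, 100 mM KCl, 5 mM MgCl2, 1 mM DTT; Transcreener ADP HTRF detection 30 min RT.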
# PLK1 PBD inh: PLK1 (human) polo-box domain binding inhibition. Plk1 PBD binding of FITC phosphopeptide, fluorescence polarization. Potency, µM, for the others: max response, negative = inhibition, actives largely listed as inhibitors. 360,000 compounds, 2.8% hits. AID 720504. P53350; note: potency is the fitted concentration of half-maximal effect; series mostly up to about 57 µM; nearly all actives have a fitted effect of over 65% in size
# Sfp PPTase inh: blocks B. subtilis Sfp PPTase activity; Q9F4F7; Biochemical Sfp PPTase activity, qHTS; Potency, µM, for inactives: largest response in the series, negative = inhibition, usual class: inhibitors; 310,000 compounds, 3.5% hits; AID 1490;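 note: the enzyme is Sfp with the accession as filed and its product quenches rhodamine fluorescence; potency is the fitted concentration of half-maximal effect; 0% = enzyme reaction without inhibitor and -100% = no enzyme wells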
#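 After 15 min at room temperature with compound, 15 nM Sfp received 5 uM rhodamine-CoA plus 12.5 uM BHQ-2-ybbR (50 mM Hepes pH 7.6, 10 mM MgCl2). Rate came from the fluorescence difference over 30 min, ex 525/em 598 nm.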
# G9a inh: inhibitors of human histone lysine methyltransferase G9a | G9a H3K9 monomethylation, AlphaScreen, 2 h | AID 504332 | Q96KQ7 | 350,000 compounds, 8.8% hits | Potency, µM (highest dose often 102 µM), for inactives: at the top dose activity, negative = inhibition, hits mostly inhibitors; note: potency is the fitted concentration of half-maximal effect; nearly all actives have a fitted effect of over 75% in size
# Target sequence (Q96KQ7 913-1193 limits assumed): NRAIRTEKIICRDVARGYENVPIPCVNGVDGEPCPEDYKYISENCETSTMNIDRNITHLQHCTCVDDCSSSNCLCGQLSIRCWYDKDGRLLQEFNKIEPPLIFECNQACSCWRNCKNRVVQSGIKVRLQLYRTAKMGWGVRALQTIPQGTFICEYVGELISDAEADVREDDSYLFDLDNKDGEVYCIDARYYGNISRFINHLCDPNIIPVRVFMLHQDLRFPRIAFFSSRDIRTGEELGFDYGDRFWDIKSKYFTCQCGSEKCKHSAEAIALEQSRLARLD
#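 Methyltransferase reactions run at room temperature for 2 h (20 nM enzyme, 500 nM biotin-H3K9 peptide, 20 uM SAM) after a 15 min compound preincubation; product detected by AlphaScreen beads and anti-H3K9me1 antibody.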
# Numbers without * were called inactive; ? = inconclusive; nt = no result shown; [ ] = another dose, or the depositor's remark. Unless noted, calls come from the whole dose curve; as a rule, active = well fitted curve in the direction sought with a large enough effect; inconclusive = small, poorly fitted or top-dose-only effect, or another doubt; inactive = no such curve, though single readings can be large; an effect the other way counts as inactive or inconclusive. Unless noted, % is set by controls: 0 for no effect and ±100 for the full control effect.
SMILES,CCT chaperon mod,VDR inh,Mm-Cpn inhibitor,PLK1 PBD inh,Sfp PPTase inh,G9a inh
O=[N+]([O-])c1cc(S(=O)(=O)Nc2cccc(C(F)(F)F)c2)ccc1-n1nnc2ccccc21,0.5,10.4%,0.8%,26.7µM*,21.4%,?
CC1CCCCN1C(=O)CSc1nc(-c2ccccc2)cn1N (configuration not stated),-10.1,?,-6.7%,23.8µM*,-15.2%,0.3%
COc1ccc(C2Nc3ccccc3C(=O)N2Cc2ccco2)cc1COc1ccc(F)cc1 (configuration not stated),-0.3,-4.6%,-10.1%,-19.2%,39.8µM*,-43.3%[59 µM]
O=C(c1ccccc1)N1CCOC(O)(c2ccccc2)C1c1ccccc1 (configuration not stated),0.1,13.5%,nt,-5.8%,nt,nt
COc1ccc(Nc2nc(-c3ccncc3)nc3ccccc23)cc1,0.1,-2.7%,-4.6%,-0.2%,2.3%,12.4%
Cc1ccc(C(=O)/C=C/c2ccccc2[N+](=O)[O-])cc1,1.2,?,?,26.7µM*,-16.0%,?
O=[N+]([O-])c1cc(CN2CCN(c3cccc(C(F)(F)F)c3)CC2)c2cccnc2c1O,-1.1,-9.8%,-1.0%,?,10.0%,35.5µM*
CCc1ccc(NC(=O)CSc2ccnc(=O)[nH]2)cc1,nt,6.5%,nt,nt,nt,4.5%[59 µM]
O=C(NCc1ccc(F)cc1)c1cccc2c1C(=O)c1ccc(N3CCC(Cc4ccccc4)CC3)cc1S2(=O)=O,-1.7,-15.2%,0.9%,?,nt,nt
Cc1cc(Cl)ccc1OCC(=O)N1CCC(c2nc3ccccc3o2)CC1,nt,0.6%,nt,nt,nt,-1.9%[59 µM]
Cn1c(N)c(C(=O)COC(=O)c2cncc(Br)c2)c(=O)n(C)c1=O,1.0,3.7%,-0.1%,-8.5%,-1.6%,50.1µM*
CCn1c(CSc2nc(C)cs2)nc2cc(S(=O)(=O)N(C)C)ccc21,-3.2,5.5%,-1.5%,26.7µM*,4.1%,-10.2%[2.33 µM]
CC(/C=C1\SC(=S)N(NC(=O)c2ccc(C)cc2)C1=O)=C\c1ccccc1,0.5,-2.8%,-0.7%,-1.2%,-8.5%,?
COc1cccc(CNS(=O)(=O)c2ccc(N3CCCCS3(=O)=O)cc2)c1,nt,11.3%,nt,nt,nt,0.0%[12.7 µM]
CC(=O)Cc1nsc(Nc2ccc(C)cc2)n1,-3.8,?,2.7%,26.7µM*,26.4%,-2.3%
O=C(O)c1ccc(COc2ccc3ccccc3c2/C=C2/NC(=O)N(c3ccccc3)C2=O)cc1,-3.9,6.4%,-0.7%,-18.2%,-30.2%,nt
COc1cc2c(cc1OC)CN(C(=O)CSc1ccccc1C)CC2,-1.6,-29.6%,-17.4%,26.7µM*,nt,nt
Cc1ccc(NC(=S)Nc2ccc3cn[nH]c3c2)cc1,1.3,-27.2%,0.5%,-11.2%,-6.8%,?
CC(C)[C@H]1COCCS(=O)(=O)N1Cc1ccccc1-c1ccc(C(C)(C)C)cc1,-1.2,-4.4%,-3.0%,-5.6%,nt,nt
CC(C)CN(CCNC(=O)c1cn(C)c2ccc(S(=O)(=O)N3CCCCCC3)cc2c1=O)CC(C)C,nt,20.1%,nt,nt,nt,-26.3%[59 µM]
COc1ccc(S(=O)(=O)c2ccc(O)cc2)cc1,-1.1,-1.1%,4.4%,?,4.9%,-2.4%
Cc1cc(C)n2c(Br)c(CN3CCCC(C)C3)nc2n1 (configuration not stated),-0.1,1.6%,-2.1%,-4.3%,9.0%,4.9%
COc1ccc(N2CCN(CCCNC(=O)CC3Oc4ccc(C)cc4NC3=O)CC2)cc1 (configuration not stated),-2.9,-21.0%,-0.5%,-29.1%,-3.8%,35.5µM*
Cc1ccccc1CNCc1ccc2c(c1)OCO2,-1.7,0.6%,-0.8%,-6.4%,?,28.2µM*
COc1ccc2oc(=O)c(/C(N)=N/NC(=O)c3ccncc3)cc2c1,0.5,-22.5%,1.3%,23.8µM*,-16.1%,20.8%
SMILES,CCT chaperon mod,VDR inh,Mm-Cpn inhibitor,PLK1 PBD inh,Sfp PPTase inh,G9a inh
CCOc1cc(-c2nc3c(c(CC)nn3-c3ccccc3)c3cc(OC)c(OC)cc23)ccc1O,nt,9.3%,nt,nt,nt,37.0%[59 µM]
CC(C)CN1C(=O)c2ccccc2C1(O)Cc1ccccc1 (configuration not stated),-1.8,-7.5%,1.8%,-1.4%,?,8.91µM*
CSc1ccc2c(c1)C(N1CCN(C)CC1)Cc1ccc(F)cc1S2 (configuration not stated),-1.5,-20.1%,nt,2.6%,nt,nt
COc1ccc(C(CNC(=O)c2ccc(-c3ccccc3Cl)o2)N2CCOCC2)cc1 (configuration not stated),-0.4,-10.6%,-3.1%,0.9%,nt,44.7µM*
O=C(Nc1ccc(Cl)c(C(F)(F)F)c1)C1CCN(S(=O)(=O)c2cccc3nonc23)CC1,nt,-0.9%,nt,nt,nt,-32.2%[59 µM]
O=C(COc1cccc2cccnc12)NNC(=S)Nc1ccccc1,nt,nt,2.7%,nt,-2.3%,17.8µM*
S=c1[nH]nc(-c2ccco2)n1/N=C/c1ccc(Cl)c(Cl)c1,-1.3,-21.1%,-2.2%,9.47µM*,-8.7%,1.58µM*
COc1ccc(-c2csc(CCN3N=C(C)CC3=O)n2)cc1,1.8,4.4%,1.5%,-21.5%,3.1%,31.6µM*
CC(C)Oc1ccc(C(=O)N(Cc2ccc(N(C)C)cc2)Cc2ccco2)cc1,nt,10.4%,nt,nt,nt,11.2µM*
CC(C)CNC(=O)CSc1nnc2ccccn12,1.6,-16.5%,4.1%,-8.3%,17.6%,44.7µM*
CCCOC1(C(F)(F)F)NC(=O)N(c2cccc(Cl)c2)C1=O (configuration not stated),nt,16.4%,nt,nt,nt,2.6%[59 µM]
COc1cccc(C(=O)N2CCOCC2)c1,0.4,-4.1%,0.7%,-7.7%,11.9%,0.0%
CCOc1ccc(CCNC(=O)c2c(C)oc3ncnc(N4CCOCC4)c23)cc1,nt,1.9%,nt,nt,nt,-10.1%[59 µM]
O=C(Nc1ccc(Cl)c(NC(=O)c2cccs2)c1)c1ccco1,-0.1,12.6%,-0.4%,-20.6%,12.3%,56.2µM*
Cn1c(CN2CCCCC2)c(C#N)c2ccccc21,-0.4,-11.1%,-0.9%,-14.5%,10.1%,28.2µM*
CCOC(=O)c1c(/N=C/N(C)C)sc(/C=N/Nc2ccccc2)c1-c1ccccc1Cl,0.9,-6.4%,-3.5%,-10.6%,20.4%,39.8µM*
Cc1cc(=O)n(Cc2cccc(Cl)c2)c2c1c(C)nn2C,nt,5.8%,nt,nt,nt,109.2%[59 µM]
Cn1c(CN2CCC(C(N)=O)CC2)c(C#N)c2ccccc21,-1.7,13.4%,0.2%,-24.7%,-0.2%,-18.6%[59 µM]
CCCCNC(=O)CN1C(=O)c2c(c3ccccc3n2C)C1c1ccc(OC)cc1 (configuration not stated),nt,12.6%,nt,nt,nt,-1.5%[59 µM]

# Screens: PubChem, National Center for Advancing Translational Sciences (NCATS)
